Source: ChEMBL document CHEMBL3433997, “St. Jude Leishmania screening dataset” (2016)

Each compound was assayed against Glucose transporter (Leishmania mexicana) (UniProt O61059) (assay: ST_JUDE_LEISH: Cytotoxicity at 2uM final concentration against transgenic Leishmania Mexicana promastigotes LmGT2 that are glucose transport deficient and complemented with the L. Mexicana glucose transporter 2. Activity is measured by DNA content using SYBR green in vitro).
Type: functional

SMILES	inhibition [%]
COc1ccc(-c2ccc(NC(=O)c3ccc(C#N)cc3)c(F)c2)cc1CN(C)CCN(C)C	0.45
O=C(Nc1ccc(F)cc1)N1CCCN(c2ccnc3cc(Cl)ccc23)CC1	1.11
Cc1cccc2nc(-c3cccc(-c4cccc(NC(=O)COc5ccccc5C(N)=O)c4)c3)[nH]c12	2.14
O=C(CSc1nc(-c2ccccc2Cl)ns1)Nc1cccc(F)c1	5.3
OCCNc1nc(Nc2cccc(O)c2)nc2ccccc12	4.01
CCc1cc2c(cc1CC)CC(NC[C@@H](O)c1ccc(O)c3[nH]c(=O)ccc13)C2	2.1
CCCC(C)Nc1nc(C)cc(N[C@@H](CC(C)C)C(=O)Nc2ccc(OC)cc2)n1 (stereo partly specified)	1.36
CC(C)c1ccc(-c2noc(SCC(=O)N(C)c3ccc(F)cc3)n2)cc1	-0.55
COc1ccccc1NC(=O)Nc1cccc(-c2cccc(-c3nc4cc(C(F)(F)F)ccc4[nH]3)c2)c1	0.05
Cn1c(N)cc(-c2ccc(Br)cc2)c2c(=O)nc(N)nc1-2	5.76
CCCCCCCN1CC[C@@H](CCCc2ccnc3ccc(OCCN4CCOCC4)cc23)[C@@H](CC)C1	9.34
CCCCc1cc(NCc2ccncc2)nc(Nc2cccc(OC)c2)n1	3.45
FC(F)(F)Oc1ccc(-c2cnc3ccc(NCc4ccncc4)nn23)cc1	-1.87
O=C(NC1CCC1)C1CCN(C(c2ccccc2)c2cc(F)cc(F)c2)CC1 (stereo unspecified)	6.61
Cc1nc(NCc2ccccc2)cc(NCC(O)c2ccc(O)cc2)n1 (stereo unspecified)	7.2
CC[C@H](NC(=O)c1c(CN2CCC(N3CCCCC3)CC2)c(-c2ccccc2)nc2c(Cl)c(O)ccc12)c1ccccc1	6.04
